Hit rate of the full screen: of about 52,000 compounds, about 1,700 (3.3%) were called active. The sample as a whole holds a higher share of actives than the screen did. Values without a mark were called inactive. Rule as the data show it: active = survival mostly below about 52% (no sharp cut-off); inactive = mostly above about 56%.

The experiment concerns Wild type. The experiment can be described thus: growth inhibition of S. aureus wild type versus tarO mutant, primary screen, teichoic acid synthesis inhibitors, RN4220, OD600 (AID 463173). The following applies: S. aureus RN4220 wild type/DeltatarO growth, OD600, 18 h, active compounds read low, screened at 18.75 µg/mL (by protocol).
`COc1ccc(-c2noc(CCC(=O)Nc3ccc(C(F)(F)F)cc3)n2)cc1`: the survival is 84%.

As to `CC(C)c1ccc(NC(=O)CN2C(=O)C3(SCC(=O)N3c3ccc(F)cc3)c3ccccc32)cc1` (stereo not given), the survival was 58%.

Take `CCc1nn2c(-c3ccco3)ccnc2c1-c1ccccc1`: the survival is 89%. With `O=S(=O)(c1ccc(Br)cc1)c1nnn2c1nc(NCc1ccc3c(c1)OCO3)c1sccc12`, the survival is 90%. For `Cc1ccccc1C(=O)NCC(c1ccc(N(C)C)cc1)N1CCCC1` (stereo not given), the survival was 66%. Consider `COc1ccc(/C=C/C(=O)Nc2ccc3nc4c(c(Nc5ccccc5OC)c3c2)CCCC4)cc1`, for which the survival was 93%. As for `CCOc1ccc(Cn2nnc3c(=O)[nH]c(C4CCN(C(=O)c5ccccc5)CC4)nc32)cc1`, the survival was 3% (active).

Consider `CC(Oc1ccc(/C=C(/C#N)C(=O)N2CCOCC2)cc1)C(=O)O` (stereo not given), for which the survival is 104%. Under `Cc1ccc2nc(Cl)c3cc(C(=O)NC4CCC(C)CC4)sc3c2c1` (stereo not given) stands 72%; under `CCOc1cccc(C(=O)Nc2cc(C)c(O)c(-c3nc4ncccc4o3)c2)c1`, 84%. Next, `CCOc1ccc(N2CC(c3nc4ccccc4n3CCCCOc3ccc(OC)cc3)CC2=O)cc1` (stereo not given): 71%; `O=C1CC(=O)SC(c2ccccc2)=N1`: 105%.

Regarding `Cc1ccc2oc(-c3cc(N=C/C=C/c4ccc5c(c4)OCO5)ccc3O)nc2c1`, the survival is 113%.

Regarding `COc1cc(NC(=O)N2CCC(CN3CCc4ccccc4C3)CC2)cc(OC)c1`, the survival is 81%. On to `CC(=O)c1cccc(NC(=O)c2sc(-n3nc(C)c(Cc4ccc5c(c4)OCO5)c3C)nc2C)c1`, for which the survival is 94%.

Regarding `O=C1CC(c2ccccc2C(F)(F)F)c2c(c3ccccc3[nH]c2=O)O1` (stereo not given), the survival was 69%. On to `CC1=C(C(=O)OCc2ccc(C)cc2)C(c2ccccc2F)CC(=O)N1` (stereo not given), for which the survival is 115%. Consider `Cc1ccccc1NC(=O)c1c(NC(=O)c2ccccc2F)sc2c1CCC(C)C2` (stereo not given), for which the survival was 82%. Under `Cc1cccc(OCCCn2c(CCNC(=O)C3CCCCC3)nc3ccccc32)c1` stands 34%; under `Cc1cc(C)cc(OC(C)C(=O)Nc2nonc2-c2ccc(Br)cc2)c1` (stereo not given), 17% (active).

For the compound `CC(C)OCCCN(Cc1ccco1)C(=O)c1cc2c(s1)-c1ccccc1OC2`, the survival was 9% (active). Next, `CCCc1cc(=O)[nH]c(SCc2nc(-c3ccccc3)no2)n1`: -2% (active); `Cc1nnc(NC(=O)CSc2nccn2Cc2ccc(F)cc2)s1`: -2% (active); `NCc1ccc2[nH]c(=O)[nH]c2c1`: 104%. Under `COc1ccc(C(=O)Nc2ccc3nc(N4CCC(C)CC4)cc(C)c3c2)cc1` stands 86%. Under `CCOc1ccc(-n2c(SCC(=O)Nc3ccc(F)cc3)nc3c([nH]c4ccccc43)c2=O)cc1` stands 88%; under `COc1cc2ccccc2cc1C(=O)Nc1cc(-c2nc3ccccc3o2)ccc1C`, 126%; under `Cc1ccccc1Nc1c(-c2ccc(Cl)s2)nc2c(C)cccn12`, 69%.

Take `O=C(Nc1nnc(C(F)(F)F)s1)c1ccccc1`: the survival was 74%. Under `COc1ccc(C)cc1NC(=O)C(NS(=O)(=O)c1cccc2nsnc12)c1ccccc1` (stereo not given) stands 64%; under `NCCC(=O)N1c2ccccc2Sc2ccc(Cl)cc21`, 104%. Take `CCc1ccccc1NC(=O)c1sc2nc3n(c(=O)c2c1C)CCC3`: the survival was 90%. Turning to `Cc1cc(O)c(C(=O)c2cnc3c(c2)COc2ccccc2-3)cc1Cl`, the survival was 64%.

As to `COc1ccc(-c2cc3ncc(C(=O)c4cc([N+](=O)[O-])ccc4O)cn3n2)cc1`, the survival is 58%.

Turning to `CCOc1ccc(C2=C(C(=O)CC)Sc3nncn3N2C(=O)CC)cc1`, the survival is -1% (active). For the compound `COc1ccc(C(=O)/C=C/c2cn(CC(O)CN3CCCCCC3)c3ccccc23)cc1OC` (stereo not given), the survival is 96%. Under `Cc1cccc(-c2noc(-c3ccc(NCc4cccnc4)c([N+](=O)[O-])c3)n2)c1` stands 81%; under `COc1ccc(-c2cc(C(F)(F)F)nc(SCC(=O)NCCc3ccc(OC)c(OC)c3)n2)cc1`, 70%. Next, `CCn1nnc2cc(C(=O)Nc3ccc(OC)cc3)ccc21`: 73%.

As for `Cc1cc(OCCCn2c(CCNC(=O)C3CCCCC3)nc3ccccc32)ccc1Cl`, the survival was 0% (active). Next, `CCOc1ccc(-c2c(C)nn3c(C)c(C(=O)NCc4ccc(Cl)cc4)cnc23)cc1OCC`: 123%; `Cc1ccc(C)c(N2CCN(C(c3ccccc3)c3nnc(-c4ccccc4F)o3)CC2)c1` (stereo not given): 53%; `O=C(CCCCn1c(=O)c2ccccc2n(Cc2cccc(Cl)c2)c1=O)NCc1ccc2c(c1)OCO2`: 98%. For `COc1ccc(CCNC(=O)CCc2c(C)nc3c(-c4ccc(F)cc4)c(C)nn3c2C)cc1OC`, the survival was 137%. Under `CC(C)Cc1nn2c(=O)cc(COC(=O)c3ccc(NC(=O)c4cccs4)cc3)nc2s1` stands 127%; under `COc1ccc(OC)c(Nc2ncnc3c2cnn3-c2cccc(Cl)c2)c1`, 64%.

On to `CCc1nc2c(cnn2-c2ccccc2)c(=O)n1-c1ccc(Br)cc1`, for which the survival was 108%.

As for `O=C(/C=C/c1cn(CC(O)CN2CCCCCC2)c2ccccc12)c1ccccc1` (stereo not given), the survival was 67%. Next, `CCCSc1ncnc2c1c(-c1ccccc1)cn2-c1ccccc1OC`: 1% (active). Next, `CCOCCn1ccc2c(OCC(=O)Nc3ccc(C(N)=O)cc3)cccc2c1=O`: 32%; `CC1CCN(S(=O)(=O)c2cc(C(=O)N3CCN(c4ccccc4F)CC3)n(C)c2)CC1`: 65%. Next, `Cc1cccc(-n2cnc3cc(C(=O)NC4CCCCCC4)ccc32)c1`: 124%; `CCCOc1cccc(C2c3c(-c4ccccc4O)n[nH]c3C(=O)N2Cc2ccco2)c1` (stereo not given): 11% (active); `CCC1CCCCN1CCCNC(=O)c1ccc2c(c1)sc1nc(-c3ccc(F)cc3)cn12` (stereo not given): 6% (active).

As to `c1ccc(CNc2nc3ccccc3c3nc(-c4ccccc4)nn23)cc1`, the survival is 67%.

These data come from PubChem BioAssay AID463173 (ICCB-Longwood Screening Facility, Harvard Medical School, 2010).
